These results are taken from the OligoGym collection.

What all share (assay): pooled miR-30 sensor sort-seq; sequence = guide strand
What all share (conditions): shRNA

The target in experiment [1] is HIST2H3A.
Experiment [2] has as its target HLA-DRA.
Experiment [3] has as its target HKR1.
The target in experiment [4] is HLA-DMA.
In experiment [5] the target is HMGB2.
Experiment [6] addresses HMGN1.
Experiment [7] concerns the target HMOX1.
Further: reference of the scale not given here.

Consider TAATGGTCACGCGCTTGGCGTG, for which the sensor-assay potency score (higher = more potent) in experiment [1] is -1.65.

TAAACAATAAGTACACAAGAGA: the sensor-assay potency score (higher = more potent) in experiment [2] was -0.861.

For TTGATGAGGACTGACATACTGC, the sensor-assay potency score (higher = more potent) in experiment [3] was -0.174.

TCTCGCGTACCAGCCGCTGGAA: the sensor-assay potency score (higher = more potent) in experiment [1] was -1.89.

For the sequence TTGCTGGATCATCCACTCGCAG, the sensor-assay potency score (higher = more potent) in experiment [4] was -1.31.

On to TTGGGCATAATGGTCACGCGCT, for which the sensor-assay potency score (higher = more potent) in experiment [1] is -0.549.

In experiment [4], TTGGAGTAGGAGCTTCAGGGAC yielded a sensor-assay potency score (higher = more potent) of -1.01.

For the sequence ATAAACTTGAAAACAGCTGAGA, in experiment [3], the sensor-assay potency score (higher = more potent) is -0.36.

TGCTGGATCATCCACTCGCAGA gave a sensor-assay potency score (higher = more potent) in experiment [4] of -1.77.

Take TTGCGGATCAGCAGCTCCGTGG: the sensor-assay potency score (higher = more potent) in experiment [1] was -1.49.

For the sequence TTGGTGATCGGAGTATAGTTGG, the sensor-assay potency score (higher = more potent) in experiment [2] was -0.222.

Regarding TTGATTTCTCCAAATCCTGAGA, in experiment [3], the sensor-assay potency score (higher = more potent) was -0.892.

TTTGCAGACATGGTCTTCCATC yielded a sensor-assay potency score (higher = more potent) in experiment [5] of -0.617.

Consider TTTAGTTTCTTGGTTAGCCACT, for which the sensor-assay potency score (higher = more potent) in experiment [6] was -0.724.

In turn, TTTAGGAGCATTGGGGTCCTTT had a sensor-assay potency score (higher = more potent) in experiment [5] of -0.857.

In experiment [7], TTGCGGTGCAGCTCTTCTGGGA registered a sensor-assay potency score (higher = more potent) of -0.856.

In the case of TTATCCTTCGCTGCTGCCTTTT, the sensor-assay potency score (higher = more potent) in experiment [6] is -1.55.

Take TTCGCTTCCACTTTTGCAGGAG: the sensor-assay potency score (higher = more potent) in experiment [6] was 0.413.

For the sequence TACAGCAACTGTCGCCACCAGA, the sensor-assay potency score (higher = more potent) in experiment [7] was -0.902.

In experiment [5], TTCTTCTTCTTTGAGCCTGTTG came in with a sensor-assay potency score (higher = more potent) of -0.484.

Take TAAGTCTTCTTTAGTTTCTTGG: the sensor-assay potency score (higher = more potent) in experiment [6] stood at 0.158.

Turning to TTCGTGAGCACAGTTACCTCTG, in experiment [2], the sensor-assay potency score (higher = more potent) was 0.227.

TTGAGCAGGAACGCAGTCTTGG came in with a sensor-assay potency score (higher = more potent) in experiment [7] of -0.286.

TCTTCAGTGATCTTCTCTCTAA: in experiment [2], the sensor-assay potency score (higher = more potent) is -0.905.

TCTTCTATCACCCTCTGCCTGA registered a sensor-assay potency score (higher = more potent) in experiment [7] of -0.665.

As to AAACACAAGACACAACATCTTT, in experiment [7], the sensor-assay potency score (higher = more potent) is -0.747.

Turning to TTAGAGTACGGAGCAATCGAAG, the sensor-assay potency score (higher = more potent) in experiment [2] was -1.52.

As for AAGATTTATCCTTCGCTGCTGC, the sensor-assay potency score (higher = more potent) in experiment [6] is -0.0749.

Sequence TCTTCTGGGAAGTAGACAGGGG showed a sensor-assay potency score (higher = more potent) in experiment [7] of -0.217.

With TTTAGGAACATTCAACATCAGA, the sensor-assay potency score (higher = more potent) in experiment [5] was -0.879.

Sequence TATCTTTGGCTGACTGCTCAGA showed a sensor-assay potency score (higher = more potent) in experiment [5] of -0.772.

Sequence TTGCACTTTGTTGCTGGCCCGC returned a sensor-assay potency score (higher = more potent) in experiment [7] of -1.2.

Sequence TAGGGGATGACCTCCTGCCAGC displayed a sensor-assay potency score (higher = more potent) in experiment [7] of -1.69.

TTGAACTTGGTGGCACTGGCAA: in experiment [7], the sensor-assay potency score (higher = more potent) was -0.865.

For TTAGCTGACAACCGCGCCGATC, in experiment [6], the sensor-assay potency score (higher = more potent) is -1.18.

For the sequence TCATGAACTCAGCATTCTCTGC, the sensor-assay potency score (higher = more potent) in experiment [7] was -0.85.
